Test results taken from PubChem BioAssay.
Where “and” joins values, the source holds several entries; their conditions need not be identical. Equal values may be shown once. Records with an inconclusive call do not appear. Calls of active or inactive are those of the source. Unless noted, the limit is not given here; nearly all actives have AC50 up to about 26 µM.

What was measured:
[1] = growth inhibition of DIPG glioma cells, dose response, cell-based, SU-DIPG-XVII, MIPE5.0, CellTiter-Glo, qHTS (AID 1347060); settings: SU-DIPG-XVII viability, CellTiter-Glo ATP luminescence;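 as to AC50: cells exposed to compound for 48 hours before viability readout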
[2] = growth inhibition of DIPG glioma cells, dose response, cell-based, SU-DIPG-XIII, MIPE4.0, CellTiter-Glo, qHTS (AID 1347061; cut-off not given, nearly all actives have AC50 up to about 37 µM;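 also: cells exposed to compound for 48 hours before readout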); settings: SU-DIPG-XIII viability, CellTiter-Glo ATP luminescence
[3] = growth inhibition of DIPG glioma cells, dose response, cell-based, JHH-DIPG-1, MIPE4.0, CellTiter-Glo, qHTS (AID 1347062; cut-off not given, nearly all actives have AC50 up to about 27 µM;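 as to AC50: cells exposed to compound for two days before readout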); settings: JHH-DIPG-1 viability, CellTiter-Glo ATP luminescence
[4] = growth inhibition of DIPG glioma cells, dose response, cell-based, SU-DIPG-IV, MIPE4.0, CellTiter-Glo, qHTS (AID 1347063; cut-off not given, nearly all actives have AC50 up to about 30 µM;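 also: compound exposure lasted 48 hours before the viability readout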); settings: SU-DIPG-IV viability, CellTiter-Glo ATP luminescence
[5] = growth inhibition of DIPG glioma cells, dose response, cell-based, SU-DIPG-XIII, MIPE5.0, CellTiter-Glo, qHTS (AID 1347064; cut-off not given, nearly all actives have AC50 up to about 23 µM;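 as to AC50: cells exposed to compound for 48 hours before the viability read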); settings: SU-DIPG-XIII viability, CellTiter-Glo ATP luminescence
[6] = viability loss in pontine glioma line – cell-based, SU-DIPG-XXV, MIPE5.0, CellTiter-Glo, qHTS, dose response (AID 1347065); settings: CellTiter-Glo ATP luminescence;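 also: cells exposed to compound for 48 hours before ATP readout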
[7] = SU-DIPG-VI glioma cell viability, MIPE4.0 library, CellTiter-Glo luminescence, qHTS (AID 1347066; cut-off not given, nearly all actives have AC50 up to about 30 µM;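 also: cells exposed to compound for 48 hours before readout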); settings: CellTiter-Glo ATP luminescence
[8] = JHH-DIPG-1 glioma cell viability, MIPE5.0 library, CellTiter-Glo luminescence, qHTS (AID 1347067); settings: JHH-DIPG-1 glioma viability, CellTiter-Glo ATP luminescence;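 also: cells exposed to compound for 48 hours before readout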
[9] = SU-DIPG-XXV glioma cell viability, MIPE5.0 library, qHTS (AID 1347068; cut-off not given, nearly all actives have IC50 up to about 30 µM;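 as to IC50: cells exposed to compound for 48 hours before viability readout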)
[10] = sensitizers of A549 cells to miR-34 induction, primary screen, imaging, A549 dox-inducible miR-34, nuclei and caspase counts (AID 1347080;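 active = compounds whose cell count with miR-34 switched on is under 0.7 times the count with it off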); settings: A549 miR-34 inducible, Hoechst nuclei count, 48 h
[11] = modifiers of HSF1 nuclear foci, imaging, Selleck Cancer Library (AID 1347162; in the data active = plate-normalised HSF1 focus index below about 0.46); settings: human cells, at 10 µM; SSMD: measured here: HSF1 foci SSMD mean; cell count: measured here: cell number; plate-normalised HSF1 focus index: stronger effect = lower value
[12] = survival rescue of mitochondrial mutant cells in low glucose, primary screen, MELAS cybrids, Rieske KO mouse fibroblasts, CellTiter-Glo (AID 1508586;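 active = mean z-score across replicates of 1.96 or higher in either the MELAS or the Rieske mutant cell line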;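 also: z relative to plate mean and SD of compound and empty wells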)
[13] = circadian clock period modulators, cell-based, LOPAC library, luminescence reporter (AID 2774; call rule not given here;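 also: values are relative to mean of DMSO wells on each plate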); settings: circadian reporter cells, at 7 µM, actives lie on both sides
[14] = test system: Hepatitis C virus NS3 helicase; experiment: HCV NS3 helicase inhibitors, primary screen, biochemical, fluorescence polarization, LOPAC1280 library (AID 687035; in the data active = inhibition above about 37%); settings: Purified HCV NS3 helicase, Cy5-dT15 ssDNA binding fluorescence polarization; stronger effect = higher value; concentration not given here
[15] = Cy5 fluorescence quenching or enhancement artefacts, artefact control for HCV NS3 helicase inhibitor project, biochemical, LOPAC1280 (AID 687037; call rule not given here); settings: Cy5-DNA-NS3h complex fluorescence interference counterscreen
[16] = test system: Aerobactin synthetase IucA (Klebsiella pneumoniae, hypervirulent); experiment: IucA enzyme inhibition, biochemical, LOPAC library, absorbance readout (AID 1346212; call rule not given here;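 also: 100% = no compound wells and 0% = no enzyme wells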); settings: IucA enzyme assay, absorbance (OD) readout; stronger effect = lower value;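 tested at 8 µM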
[17] = hESC survival regulators, cell-based (AID 493140; call rule not given here;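 also: cells exposed to compounds for four days before counting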); settings: human embryonic stem cell survival screen; stronger effect = higher value
[18] = liver-stage malaria parasite growth inhibition, primary screen, cell-based, HepG2, luciferase luminescence, HepG2 viability (AID 624349; in the data active = parasite load remaining mostly below about 12%, no sharp cut-off; inactive = mostly above about 10%;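 also: 100% = mean of DMSO negative control wells on the same plate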); settings: P. berghei liver stage in HepG2, luciferase luminescence, concentration not given here; parasite load remaining: stronger effect = lower value; viability: measured here: HepG2 viability without parasites
[19] = target: NAD(+) hydrolase SARM1 (Homo sapiens) (UniProt Q6SZW1); experiment: SARM1 TIR NADase inhibitors, cell lysate, NAD-Glo luminescence (AID 1508614;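 active = compound whose remaining NAD level is above about 45 nM, limit read from the data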;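 also: higher remaining NAD means stronger inhibition of SARM1 NADase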); settings: SAM-TIR HEK293T lysate NADase, at 1 µM, stronger effect = higher value
Chain of NAD(+) hydrolase SARM1 (Homo sapiens) (Q6SZW1 whole entry, looked up): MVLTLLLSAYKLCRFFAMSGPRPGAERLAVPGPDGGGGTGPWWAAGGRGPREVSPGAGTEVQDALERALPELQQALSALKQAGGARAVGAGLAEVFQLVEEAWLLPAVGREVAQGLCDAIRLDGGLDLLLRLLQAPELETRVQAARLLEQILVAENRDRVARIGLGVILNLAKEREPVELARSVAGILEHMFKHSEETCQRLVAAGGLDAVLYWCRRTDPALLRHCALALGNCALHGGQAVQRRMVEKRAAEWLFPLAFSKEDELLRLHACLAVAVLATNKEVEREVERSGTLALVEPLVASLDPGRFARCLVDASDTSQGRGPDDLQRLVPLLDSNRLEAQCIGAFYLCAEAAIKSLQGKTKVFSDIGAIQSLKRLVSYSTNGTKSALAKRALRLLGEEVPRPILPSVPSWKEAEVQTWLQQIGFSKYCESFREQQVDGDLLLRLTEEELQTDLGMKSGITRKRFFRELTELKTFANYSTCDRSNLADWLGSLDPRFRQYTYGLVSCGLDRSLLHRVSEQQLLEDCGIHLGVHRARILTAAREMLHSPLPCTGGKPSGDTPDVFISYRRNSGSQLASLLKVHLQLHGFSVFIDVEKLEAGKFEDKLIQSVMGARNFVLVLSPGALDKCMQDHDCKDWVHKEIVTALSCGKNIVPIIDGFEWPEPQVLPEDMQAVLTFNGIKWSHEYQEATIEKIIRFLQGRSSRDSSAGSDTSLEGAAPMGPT

[20] = stronger effect = lower value, cell number ratio, induced over uninduced
[21] = measured here: relative caspase fold change +Dox/-Dox
[22] = measured here: total cells with miR-34 induction, stronger effect = lower value
[23] = measured here: total cells without miR-34 induction
[24] = MELAS cybrid survival, CellTiter-Glo 48 h, stronger effect = higher value
[25] = Rieske KO mouse fibroblast survival, CellTiter-Glo 72 h

O=C(Oc1ccc([N+](=O)[O-])cc1)N1CCC(C(O)(c2ccc3c(c2)OCO3)c2ccc3c(c2)OCO3)CC1
-0.259: z-score [12, 25]
inactive: outcome [1] | outcome [2] | outcome [3] | outcome [4] | outcome [5] | outcome [6] | outcome [7] | outcome [8] | outcome [9] | fold change [10, 20] 1.03 and 0.881 | plate-normalised HSF1 focus index [11] 1.2 | z-score [12, 24] -0.115
5850 and 9460: cell count [10, 23]
3.32: SSMD [11]
6030 and 8340: cell count [10, 22]
6730: cell count [11]
1.13 and 1: fold change [10, 21]

N=c1c2c(-c3ccccc3)c(-c3ccccc3)n(Cc3ccccc3)c2ncn1C1CCC(O)CC1 (stereo not given)
inactive: outcome [2]
active: AC50 [1] 18.6 µM | AC50 [4] 8.33 µM | AC50 [5] 16.6 µM | AC50 [6] 20.9 µM | IC50 [9] 18.6 µM

C=CCN1CCc2cccc3c2[C@H]1Cc1ccc(O)c(O)c1-3
inactive: period change [13] 0.185 h | inhibition [14] -3% | fluorescence ratio (interference) [15] 1.1 | remaining activity [16] 110%

C=CCN(C1=NCCN1)c1c(Cl)cccc1Cl
inactive: inhibition [14] -4% | fluorescence ratio (interference) [15] 1 | remaining activity [16] 95.7%

CCN1CCN(C(=O)Cc2ccc(Nc3ncc(F)c(Nc4ccc(C(=O)Nc5ccccc5Cl)cc4)n3)cc2)CC1
705: cell count [10, 22]
inactive: outcome [2] | fold change [10, 20] 0.811
869: cell count [10, 23]
0.731: fold change [10, 21]
active: AC50 [1] 1.86 µM | AC50 [3] 10.5 µM | AC50 [4] 8.33 µM | AC50 [5] 6.61 µM | AC50 [6] 1.05 µM | AC50 [7] 5.9 µM | AC50 [8] 3.72 µM | IC50 [9] 23.5 µM | z-score [12, 24] 2.83
-1.29: z-score [12, 25]

Clc1ccccc1C(c1ccccc1)(c1ccccc1)n1cccn1
active: AC50 [1] 23.5 µM | AC50 [6] 33.2 µM | AC50 [8] 23.5 µM
inactive: outcome [2] | outcome [7] | outcome [9]

C=C[C@H]1CN2CCC1C[C@@H]2[C@@H](O)c1ccnc2ccccc12 (stereo not given in full)
active: AC50 [2] 20.9 µM | AC50 [7] 20.9 µM
inactive: survival [17] 1.25 | parasite load remaining [18] 79% | outcome [1] | outcome [3] | outcome [5] | outcome [6] | outcome [8] | outcome [9]
73.5%: viability [18]

COc1cc2cc(c1Cl)N(C)C(=O)C[C@H](OC(=O)C(C)C)[C@]1(C)O[C@@H]1[C@H](C)[C@@H]1C[C@@](O)(NC(=O)O1)[C@H](OC)/C=C/C=C(\C)C2
active: AC50 [5] 0.0332 µM | AC50 [6] 0.00662 µM | AC50 [8] 0.00742 µM
inactive: outcome [1] | outcome [2] | outcome [3] | outcome [4] | outcome [7]

N=C1NC(=O)N2CC12 (stereo not given)
inactive: outcome [1] | outcome [2] | outcome [5] | outcome [6] | outcome [8] | outcome [9]
active: AC50 [3] 2.09 µM

CC[C@H]1/C=C\C=C/C[C@@H](C)[C@H](O)[C@@](C)(O)C(=O)[C@@H](C)[C@H](O)[C@@H](C)C(=O)[C@@H](C)[C@H](O)[C@@H](C)/C=C/C(=O)O[C@@H]2[C@H](C)[C@H](CC1)O[C@]1(CC[C@H](C)[C@H](C[C@@H](C)O)O1)[C@H]2C
active: AC50 [1] 10.5 µM | AC50 [3] 20.9 µM | AC50 [4] 10.5 µM | AC50 [5] 7.42 µM | AC50 [6] 0.00525 µM | AC50 [7] 6.62 µM | AC50 [8] 0.0661 µM

CN(C)c1cc2c(cc1Sc1nc3c(N)nccc3n1CCNCC(C)(C)C)OCO2
active: AC50 [1] 0.59 µM | AC50 [5] 1.32 µM | AC50 [6] 0.661 µM | AC50 [8] 1.32 µM | IC50 [9] 2.95 µM

CN1C(=O)[C@@H](NC(=O)[C@H](CCC(F)(F)F)[C@H](CCC(F)(F)F)C(N)=O)N=C(c2ccccc2)c2ccccc21
inactive: outcome [1] | outcome [5] | outcome [6] | outcome [8] | outcome [9]

C[C@]12CC[C@H]3[C@@H](CC[C@@]45O[C@@H]4C(O)=C(C#N)C[C@]35C)[C@@H]1CC[C@@H]2O
inactive: outcome [3] | outcome [7] | outcome [9] | remaining NAD [19] 10 nM
active: AC50 [1] 29.5 µM | AC50 [5] 20.9 µM | AC50 [6] 20.9 µM

COc1cc(C(=O)N2CC[C@@H](O)[C@@H](N)C2)cc2nc(-c3cc4ccccc4n3CC3CC3)n(C)c12
active: AC50 [1] 23.5 µM | AC50 [5] 23.5 µM | AC50 [6] 29.5 µM | AC50 [8] 23.5 µM

CCN1C[C@]2(OC(=O)c3ccccc3NC(C)=O)CC[C@H](OC)[C@@]34[C@@H]2C[C@@H]([C@@H]13)[C@@]1(O)C[C@H](OC)[C@H]2C[C@@H]4[C@]1(O)[C@H]2OC
inactive: outcome [1] | outcome [3] | outcome [4] | outcome [5] | outcome [6] | outcome [7] | outcome [8] | outcome [9]

O=C(O)CNC(=O)C1C(=O)N(C2CCCCC2)C(=O)N(C2CCCCC2)C1=O
inactive: outcome [5] | outcome [6] | outcome [9]
active: AC50 [1] 20.9 µM

COc1ccc(N(C(=O)Oc2c(C)cccc2C)c2ccnc(Nc3ccc(N4CCN(C)CC4)cc3)n2)c(OC)c1
0.474: fold change [10, 21]
active: AC50 [1] 10.5 µM | AC50 [5] 14.8 µM | AC50 [6] 10.5 µM | AC50 [8] 16.6 µM | IC50 [9] 20.9 µM
7250: cell count [10, 23]
5990: cell count [10, 22]
inactive: outcome [7] | fold change [10, 20] 0.826 | z-score [12, 24] 0.0994
-1.32: z-score [12, 25]
